Source: PubChem BioAssay (NCATS)
Values without a mark were called inactive. Inconclusive results are not listed. Calls of active or inactive are those of the source. Unless noted, the call rests on the fitted dose curve; in most records, active means well fitted curve in the direction sought with a large enough effect; inconclusive means small, poorly fitted or top-dose-only effect, or another doubt; inactive means no such curve, though single readings can be large; an effect the other way counts as inactive or inconclusive.

Key:
[1] = biological target: Lysosomal acid glucosylceramidase (Homo sapiens) (UniProt P04062); test: Glucocerebrosidase-p2 (AID 348; in the data active means potency below about 10 µM; further: potency means the concentration at half of the fitted maximal effect); details: purified GBA, blue fluorogenic substrate, 40 min
Method in brief: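 Normal human glucocerebrosidase (0.2 nM) with blue fluorogenic substrate (80 uM final) in citrate/phosphate pH 5.9 with 10mM sodium taurocholate, 0.01% tween-20; 40 min RT, NaOH/glycine stop; fluorescence Ex 365/Em 440; AC50 from a titration from 0.6 nM upwards.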

[2] = AP1 Signaling Pathway (AID 357; active means well fitted curve in either direction with a large enough effect, not every such curve was filed as active;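 further: ME-180 reporter cells stimulated with EGF at its EC50 level; on the % scale 0 is the no-effect control and ±100 the full control effect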); details: ME-180 AP-1-bla reporter, EGF-induced, beta-lactamase ratio, 5 h; at 7.69 µM (top of the series) unless noted
Method in brief: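 A ratiometric CCF4 readout (405 nm excitation; 460 and 530 nm emission) quantified AP-1-driven beta-lactamase in ME-180 cells after 5 h with compound and EC50 EGF; AC50 values were derived for activators and inhibitors.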

[3] = biological target: Cytochrome P450 1A2 (Homo sapiens) (UniProt P05177); test: p450-cyp1a2 (AID 410; calls by dose curve; further: potency means the concentration at half of the fitted maximal effect); details: recombinant CYP1A2, luciferin-ME demethylation, luminescence; series mostly up to 57 µM
Method in brief: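 20nM CYP1A2, 100uM Luciferin-ME (=Km), 100mM KPO4; cpd 10 min RT; +NADPH regen, 60 min RT; stop/detect 20 min; luminescence. Normalized to furafylline 57 uM = full inhibition.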

[4] = Stat Signaling Pathway (AID 446; active means well fitted curve in either direction with a large enough effect, not every such curve was filed as active;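 further: ME-180 cervical cancer cells given 40 pM IL-6 alongside compound; SIE-controlled beta-lactamase reporter measured as 460/530 nm FRET emission ratio; on the % scale 0 is the no-effect control and ±100 the full control effect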); details: ME-180 (cervical carcinoma) SIE beta-lactamase reporter, IL-6 stimulated, 5 h; at 7.69 µM (top of the series) unless noted
Method in brief: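 Compound effects on IL-6-induced STAT reporter activity were measured in ME-180 cells. After overnight culture, cells were co-treated with 40 pM IL-6 for 5 hrs before beta-lactamase substrate loading at room temperature.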

[5] = biological target: Glucocorticoid receptor (Homo sapiens) (UniProt P04150); test: GR-GFP Redistribution (AID 450;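 active means compounds whose dose series gives a full or clear partial fitted curve of increased nuclear translocation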; further: potency means the concentration at half of the fitted maximal effect); details: U2OS GR-GFP nuclear translocation, laser cytometry, 2 h
[6] = biological target: Glucocorticoid receptor (Homo sapiens) (UniProt P04150); test: GR-EFC Redistribution (AID 451; calls by dose curve; further: potency means the concentration at half of the fitted maximal effect); details: CHO-K1 GR-EFC translocation, beta-gal luminescence, 2 h
Method in brief: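 Translocation of GR-ED fusion to nuclear EA restores b-gal, read by luminescence after 1 h room-temperature detection. Engineered CHO-K1 biosensor cells, 1,000/well, exposed 2 h at 37 C to titrations up to 46 uM final.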

[7] = biological target: Mitogen-activated protein kinase 10 (Mus musculus) (UniProt Q61831); test: JNK3 AlphaScreen Assay (AID 530; active means well fitted curve in either direction with a large enough effect, not every such curve was filed as active;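 further: kinase came from lysate of stimulated human HepG2 cells; signal reports phosphorylation of biotinylated GST-cJun 1-79 at Ser73 with 10 µM ATP; on the % scale 0 is the no-effect control and ±100 the full control effect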); details: JNK3 lysate, c-Jun phosphorylation; series mostly up to 57.1 µM
Method in brief: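 Kinase buffer: 20 mM Tris-HCl pH 7.6, 10 mM MgCl2, 1 mM DTT, 0.1 mM Na3VO4, 0.01% Tween-20; ATP 10 uM. Substrate biotin-GST-cJun(1-79), enzyme from activated HepG2 lysates. Detection by Ser73 phospho-antibody AlphaScreen.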

[8] = biological target: Cytochrome P450 3A4 (Homo sapiens) (UniProt P08684); test: qHTS Assay for Activators of Cytochrome P450 3A4 (AID 885); details: recombinant CYP3A4, Luciferin-PPXE luminescence, 60 min; series mostly up to 57.1 µM; further: nearly all actives have a fitted effect of over 65% in size
Method in brief: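 CYP3A4 activity: Luciferin-PPXE O-dealkylation, 25uM substrate, 200mM KPO4, RT throughout. Read-out is luciferase luminescence; higher values reflect activation.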

[9] = biological target: Cytochrome P450 2D6 (Homo sapiens) (UniProt P10635); test: qHTS Assay for Inhibitors and Substrates of Cytochrome P450 2D6 (AID 891); details: recombinant CYP2D6, luciferin-ME EGE luminescence; series mostly up to 57.1 µM; further: potency means the concentration at half of the fitted maximal effect; nearly all actives have a fitted effect of over 60% in size
Method in brief: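 Luminescent read-out of luciferin formed by 5 nM human CYP2D6 demethylating 30 uM Luciferin-ME EGE (Km level) over 60 min at room temperature after NADPH regeneration addition. Data normalized to full inhibition by 1.43 uM quinidine.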

[10] = biological target: Dual specificity protein kinase CLK4 (Homo sapiens) (UniProt Q9HAZ1); test: qHTS Assay for Inhibitors of CDC-like Kinase 4 (Kinase-Glo Assay) (AID 1770); details: recombinant Clk4, Kinase-Glo ATP depletion luminescence; series mostly up to 66.7 µM; further: nearly all actives have a fitted effect of over 65% in size; further: potency means the concentration at half of the fitted maximal effect
Method in brief: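 Clk4 25 nM, RS peptide 100 uM, ATP 1 uM, pH 7.5 Tris, 10 mM MgCl2, 2.5 mM DTT; 4.5 h RT; ATP depletion read by Kinase-Glo luminescence.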

[11] = biological target: Dual specificity protein kinase CLK4 (Homo sapiens) (UniProt Q9HAZ1); test: qHTS Assay for Inhibitors of CDC-like Kinase 4 (ADP-Glo Assay) (AID 1771); details: recombinant CLK4, ADP-Glo luminescence; series mostly up to 80 µM; further: potency means the concentration at half of the fitted maximal effect; nearly all actives have a fitted effect of over 70% in size
Method in brief: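 25 nM Clk4, 100 uM RS peptide, 1 uM ATP (final); 2 mM MgCl2, 0.5 mM EGTA, 2.5 mM DTT, 0.01% Triton X-100; 1 hr RT. ADP-Glo readout: ATP depletion 45 min, conversion/luciferase 30 min, luminescence.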

[12] = Primary qHTS for small molecule stabilizers of the endoplasmic reticulum resident proteome: Secreted ER Calcium Modulated Protein (SERCaMP) assay (AID 1508630); details: SH-SY5Y GLuc-SERCaMP (Gaussia luciferase released on ER calcium loss) secretion, thapsigargin, luminescence; series mostly up to 38.4 µM; further: on the % scale 0 is the no-effect control and ±100 the full control effect
Method in brief: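 The SH-SY5Y reporter protocol was run at 3 concentrations up to 38.3 uM (primary) or 11 concentrations (follow-up): 16 h compound, 100 nM thapsigargin for 4 h, then extracellular luciferase luminescence.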

[13] = NFAT Signaling Pathway (AID 444; active means well fitted curve in either direction with a large enough effect, not every such curve was filed as active); details: Jurkat NFAT-bla M1, carbachol, beta-lactamase ratio, 5 h; at 7.69 µM (top of the series) unless noted
Method in brief: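 Read-out: CCF4 FRET ratio (460 nm/530 nm) after 1 h RT dye loading, used for %activity and AC50 from titration series. Cells: Jurkat NFAT-β-lactamase/M1 line, treated with compound plus 1 uM carbachol for 5 h, 37 °C.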

[14] = biological target: 3',5'-cyclic-AMP phosphodiesterase 4B (Homo sapiens) (UniProt Q07343); test: qHTS Assay for Inhibitors of PDE-IV (AID 607; active means well fitted activation curve with a large enough effect in the main read-out, with a control signal flat, not every such curve was filed as active; further: % of control where 0% means no effect); details: HEK293 ACTOne CNG channel cells, membrane potential fluorescence; series mostly up to 22.9 µM
Method in brief: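 ACTOne HEK293 cells carry a modified cAMP-gated CNG channel and express endogenous PDE4; plated 1000 cells/well, compounds up to 22.9 uM final. Membrane-potential dye fluorescence (ex 535/em 590) was read; parental cells received 10 uM forskolin + 100 uM RO 20-1724.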

[15] = biological target: Cytochrome P450 2C9 (Homo sapiens) (UniProt P11712); test: qHTS Assay for Inhibitors and Substrates of Cytochrome P450 2C9 (AID 883); details: recombinant CYP2C9, luciferin-H luminescence, 60 min; series mostly up to 57.1 µM; further: on the % scale 0 is the no-effect control and ±100 the full control effect; nearly all actives have a fitted effect of over 60% in size
Method in brief: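 Inhibition of CYP2C9 is scored as loss of luminescence, with 57uM sulphaphenazole defining 100% inhibition. Substrate Luciferin-H is used at 100uM, equal to its KM; enzyme at 10nM in 25mM KPO4, 60 min at 37C with NADPH regeneration.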

[16] = biological target: Cytochrome P450 3A4 (Homo sapiens) (UniProt P08684); test: qHTS Assay for Inhibitors and Substrates of Cytochrome P450 3A4 (AID 884); details: recombinant CYP3A4, Luciferin-PPXE luminescence; series mostly up to 57.1 µM; further: potency means the concentration at half of the fitted maximal effect; nearly all actives have a fitted effect of over 50% in size
Method in brief: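 Luminescent readout of luciferin produced by CYP3A4 (20 nM) dealkylation of Luciferin-PPXE, 25 uM (its KM). NADPH-driven reaction ran 60 min at RT after 10 min compound preincubation; data scaled to 57 uM ketoconazole as 100% inhibition.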

[17] = biological target: Dual specificity protein kinase CLK4 (Homo sapiens) (UniProt Q9HAZ1); test: qHTS Assay for Inhibitors of CDC-like Kinase 4 (ADP-FP Assay) (AID 1795); details: Transcreener ADP fluorescence polarization; series mostly up to 50 µM;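 further: recombinant human CLK4 phosphorylating RS repeat peptide at 1 µM ATP; on the % scale 0 is the no-effect control and ±100 the full control effect; nearly all actives have a fitted effect of over 60% in size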
Method in brief: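 Kinase activity was followed as ADP output, converted from fluorescence polarization with a calibration curve. Reactions ran one hour at low ATP (1 uM) with RS peptide substrate.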

[18] = biological target: Ubiquitin carboxyl-terminal hydrolase 1 (Homo sapiens) (UniProt O94782); test: Inhibitors of USP1/UAF1: Pilot qHTS (AID 504865); details: purified USP1/UAF1, Ub-rhodamine cleavage fluorescence; series mostly up to 54.9 µM;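 further: rhodamine fluorescence freed from ubiquitin-rhodamine substrate followed over time; top concentration of the series differs between compounds; on the % scale 0 is the no-effect control and ±100 the full control effect; nearly all actives have a fitted effect of over 35% in size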
Method in brief: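 Enzyme-free wells gave the negative control, while test wells held 1nM USP1/UAF1 preincubated with compound for 15 min at room temperature. Ub-Rho at 150nM final started the reaction, and fluorescence at 480/540 nm was recorded kinetically.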

[19] = biological target: Cytochrome P450 2C19 (Homo sapiens) (UniProt P33261); test: qHTS Assay for Inhibitors and Substrates of Cytochrome P450 2C19 (AID 899); details: recombinant CYP2C19, luciferin-H EGE luminescence; series mostly up to 57.1 µM; further: potency means the concentration at half of the fitted maximal effect; nearly all actives have a fitted effect of over 60% in size
Method in brief: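 5nM enzyme + 10uM Luciferin-H EGE (=KM), 50mM KPO4; cpd pin-transferred, 10 min 37C; NADPH regen, 60 min 37C; stopped w/ luciferin detection reagent, 20 min; luminescence. Normalized to 57uM ketoconazole (AC100).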

Cytochrome P450 1A2 (Homo sapiens), sequence (P05177 whole entry, looked up): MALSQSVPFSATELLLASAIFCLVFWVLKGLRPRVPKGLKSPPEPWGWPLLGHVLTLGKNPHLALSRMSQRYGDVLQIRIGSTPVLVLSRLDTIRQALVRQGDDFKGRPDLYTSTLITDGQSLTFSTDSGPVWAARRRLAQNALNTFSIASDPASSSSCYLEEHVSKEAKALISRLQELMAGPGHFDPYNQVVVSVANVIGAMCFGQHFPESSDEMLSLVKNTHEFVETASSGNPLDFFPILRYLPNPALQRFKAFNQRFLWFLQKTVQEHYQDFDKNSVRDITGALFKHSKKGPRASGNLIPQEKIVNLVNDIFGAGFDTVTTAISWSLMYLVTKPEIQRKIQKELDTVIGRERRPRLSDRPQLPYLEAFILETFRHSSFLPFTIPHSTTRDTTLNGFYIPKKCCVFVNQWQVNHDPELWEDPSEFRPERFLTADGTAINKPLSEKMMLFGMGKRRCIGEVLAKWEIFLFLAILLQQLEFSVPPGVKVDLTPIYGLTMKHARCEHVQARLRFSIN
Glucocorticoid receptor (Homo sapiens), sequence (P04150 whole entry, looked up, the tested form may be a part): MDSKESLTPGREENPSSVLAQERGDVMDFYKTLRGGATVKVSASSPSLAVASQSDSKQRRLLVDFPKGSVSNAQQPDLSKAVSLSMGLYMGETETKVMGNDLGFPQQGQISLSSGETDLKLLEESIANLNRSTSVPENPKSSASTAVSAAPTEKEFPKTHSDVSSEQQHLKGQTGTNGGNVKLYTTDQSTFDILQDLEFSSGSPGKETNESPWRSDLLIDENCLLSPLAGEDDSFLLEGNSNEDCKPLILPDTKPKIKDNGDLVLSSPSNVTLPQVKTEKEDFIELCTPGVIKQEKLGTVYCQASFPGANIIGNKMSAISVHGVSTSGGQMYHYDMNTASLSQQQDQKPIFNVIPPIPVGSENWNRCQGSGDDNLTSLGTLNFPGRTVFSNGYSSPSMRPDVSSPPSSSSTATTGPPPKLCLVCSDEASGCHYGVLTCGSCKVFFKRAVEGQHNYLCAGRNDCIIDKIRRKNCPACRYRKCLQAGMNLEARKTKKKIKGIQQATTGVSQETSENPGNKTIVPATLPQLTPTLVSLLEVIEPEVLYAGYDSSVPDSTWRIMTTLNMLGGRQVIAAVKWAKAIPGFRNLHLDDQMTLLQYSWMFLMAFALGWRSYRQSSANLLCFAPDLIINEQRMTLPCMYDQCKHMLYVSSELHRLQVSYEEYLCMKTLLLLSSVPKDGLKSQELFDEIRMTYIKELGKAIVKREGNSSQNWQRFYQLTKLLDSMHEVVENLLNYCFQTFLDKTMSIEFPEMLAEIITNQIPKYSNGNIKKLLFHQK
Dual specificity protein kinase CLK4 (Homo sapiens), sequence (Q9HAZ1 whole entry, looked up): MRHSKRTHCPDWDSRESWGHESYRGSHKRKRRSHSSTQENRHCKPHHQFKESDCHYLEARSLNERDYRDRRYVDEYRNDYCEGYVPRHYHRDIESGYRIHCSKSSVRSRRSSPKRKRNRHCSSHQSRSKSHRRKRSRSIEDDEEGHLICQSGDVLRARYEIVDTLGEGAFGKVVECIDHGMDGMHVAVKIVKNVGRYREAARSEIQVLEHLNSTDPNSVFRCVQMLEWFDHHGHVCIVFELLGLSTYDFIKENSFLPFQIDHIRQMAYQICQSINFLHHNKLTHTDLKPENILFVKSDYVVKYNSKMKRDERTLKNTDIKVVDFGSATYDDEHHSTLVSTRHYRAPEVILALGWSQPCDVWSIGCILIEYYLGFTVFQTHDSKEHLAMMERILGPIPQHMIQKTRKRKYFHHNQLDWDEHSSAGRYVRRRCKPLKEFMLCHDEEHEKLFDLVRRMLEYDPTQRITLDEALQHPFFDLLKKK
Cytochrome P450 3A4 (Homo sapiens), sequence (P08684 whole entry, looked up): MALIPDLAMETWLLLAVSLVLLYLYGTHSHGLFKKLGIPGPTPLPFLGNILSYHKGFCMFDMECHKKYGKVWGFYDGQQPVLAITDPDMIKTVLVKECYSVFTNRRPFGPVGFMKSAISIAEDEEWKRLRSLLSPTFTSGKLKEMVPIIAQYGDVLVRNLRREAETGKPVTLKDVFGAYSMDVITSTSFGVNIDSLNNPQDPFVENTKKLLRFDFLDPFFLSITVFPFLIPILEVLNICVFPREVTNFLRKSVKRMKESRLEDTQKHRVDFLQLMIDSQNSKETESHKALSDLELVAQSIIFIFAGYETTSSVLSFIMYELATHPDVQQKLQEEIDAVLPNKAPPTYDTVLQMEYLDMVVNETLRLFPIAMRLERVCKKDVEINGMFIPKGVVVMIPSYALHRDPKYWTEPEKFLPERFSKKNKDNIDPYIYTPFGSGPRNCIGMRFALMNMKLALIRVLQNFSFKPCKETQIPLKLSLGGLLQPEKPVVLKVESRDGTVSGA
Ubiquitin carboxyl-terminal hydrolase 1 (Homo sapiens), sequence (O94782 whole entry, looked up): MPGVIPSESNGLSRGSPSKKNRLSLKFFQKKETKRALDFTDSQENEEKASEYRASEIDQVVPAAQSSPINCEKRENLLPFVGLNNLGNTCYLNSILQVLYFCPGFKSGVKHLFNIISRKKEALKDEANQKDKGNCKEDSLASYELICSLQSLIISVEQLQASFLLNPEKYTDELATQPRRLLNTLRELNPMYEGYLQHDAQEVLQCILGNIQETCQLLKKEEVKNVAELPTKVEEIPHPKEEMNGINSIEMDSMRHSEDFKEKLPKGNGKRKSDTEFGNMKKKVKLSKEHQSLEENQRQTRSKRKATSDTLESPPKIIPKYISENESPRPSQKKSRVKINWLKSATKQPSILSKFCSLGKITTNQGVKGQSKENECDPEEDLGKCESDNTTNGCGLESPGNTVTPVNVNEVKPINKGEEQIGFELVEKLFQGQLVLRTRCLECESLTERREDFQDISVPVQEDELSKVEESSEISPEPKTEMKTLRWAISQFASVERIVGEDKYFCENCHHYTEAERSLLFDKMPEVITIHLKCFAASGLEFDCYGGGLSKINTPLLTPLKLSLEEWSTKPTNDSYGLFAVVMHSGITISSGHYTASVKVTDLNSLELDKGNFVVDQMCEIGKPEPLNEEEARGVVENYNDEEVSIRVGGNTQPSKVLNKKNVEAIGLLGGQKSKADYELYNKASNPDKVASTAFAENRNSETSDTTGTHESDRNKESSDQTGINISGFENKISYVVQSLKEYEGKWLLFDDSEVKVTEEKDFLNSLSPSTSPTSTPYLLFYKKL
Lysosomal acid glucosylceramidase (Homo sapiens), sequence (P04062 whole entry, looked up): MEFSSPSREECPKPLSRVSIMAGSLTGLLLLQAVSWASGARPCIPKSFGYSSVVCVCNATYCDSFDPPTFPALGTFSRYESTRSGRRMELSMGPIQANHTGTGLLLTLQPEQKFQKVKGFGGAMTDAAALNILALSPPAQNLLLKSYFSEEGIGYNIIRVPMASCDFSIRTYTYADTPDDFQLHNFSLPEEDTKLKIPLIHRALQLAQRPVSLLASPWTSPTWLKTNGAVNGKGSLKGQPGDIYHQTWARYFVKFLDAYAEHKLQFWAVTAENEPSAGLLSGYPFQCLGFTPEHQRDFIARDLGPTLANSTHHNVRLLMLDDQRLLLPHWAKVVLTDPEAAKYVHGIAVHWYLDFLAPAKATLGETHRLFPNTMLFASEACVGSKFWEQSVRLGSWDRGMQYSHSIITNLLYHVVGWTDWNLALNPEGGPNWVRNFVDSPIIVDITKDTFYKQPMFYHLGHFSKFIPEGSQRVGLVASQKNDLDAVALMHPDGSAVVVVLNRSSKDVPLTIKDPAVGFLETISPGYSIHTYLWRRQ
Cytochrome P450 2C19 (Homo sapiens), sequence (P33261 whole entry, looked up): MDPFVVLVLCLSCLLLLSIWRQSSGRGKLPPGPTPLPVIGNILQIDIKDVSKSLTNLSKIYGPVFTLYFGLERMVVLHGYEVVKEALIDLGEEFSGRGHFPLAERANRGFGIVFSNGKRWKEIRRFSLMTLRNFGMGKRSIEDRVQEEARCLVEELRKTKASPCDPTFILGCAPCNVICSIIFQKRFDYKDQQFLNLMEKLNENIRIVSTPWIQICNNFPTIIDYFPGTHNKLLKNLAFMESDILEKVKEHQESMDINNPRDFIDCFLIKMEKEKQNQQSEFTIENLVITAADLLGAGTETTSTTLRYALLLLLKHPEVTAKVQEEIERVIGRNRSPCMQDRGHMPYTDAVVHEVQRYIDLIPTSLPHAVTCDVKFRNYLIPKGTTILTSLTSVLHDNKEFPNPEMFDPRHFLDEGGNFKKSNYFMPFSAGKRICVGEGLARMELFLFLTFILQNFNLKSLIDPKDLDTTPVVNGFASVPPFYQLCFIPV
Cytochrome P450 2C9 (Homo sapiens), sequence (P11712 whole entry, looked up): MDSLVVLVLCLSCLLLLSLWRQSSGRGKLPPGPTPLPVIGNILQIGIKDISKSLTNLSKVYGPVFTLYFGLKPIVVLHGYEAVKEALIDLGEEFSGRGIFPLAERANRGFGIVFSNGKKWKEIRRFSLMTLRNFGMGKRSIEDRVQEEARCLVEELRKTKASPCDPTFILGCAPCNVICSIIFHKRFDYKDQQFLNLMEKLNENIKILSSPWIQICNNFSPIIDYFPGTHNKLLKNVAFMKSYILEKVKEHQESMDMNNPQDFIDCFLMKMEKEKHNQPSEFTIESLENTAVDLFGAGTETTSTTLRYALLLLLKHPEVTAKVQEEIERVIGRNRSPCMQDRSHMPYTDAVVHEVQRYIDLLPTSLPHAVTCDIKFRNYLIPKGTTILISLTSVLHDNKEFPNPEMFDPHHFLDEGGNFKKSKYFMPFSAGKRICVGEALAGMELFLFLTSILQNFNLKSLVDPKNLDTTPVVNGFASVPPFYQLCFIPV

Row | Structure (SMILES) | Potency [1] | activity change, negative = inhibition [2] | Potency [3] | activity, negative = inhibition [4] | Potency [5] | Potency [6] | Potency [7] | Potency [8] | Potency [9] | Potency [10] | Potency [11] | outcome [12] | activity change, negative = inhibition [13] | Potency [14] | activity change, negative = inhibition [15] | Potency [16] | Potency [17] | Potency [18] | Potency [19]
1 | COc1cccc(-c2nc(N(C)Cc3ccco3)c3ccccc3n2)c1 | > 11.4 µM | -7.73% | 0.316 µM (active) | -9.79% | > 46 µM | > 46 µM | inactive | inactive | 5.01 µM (active) | 12.6 µM (active) | 12.6 µM (active) | inactive |  |  |  |  |  |  | 
2 | Cc1noc(C)c1-c1nccc(NC2CC2)n1 | > 11.4 µM | 13.6% | 0.1 µM (active) | 1.49% | > 46 µM | > 46 µM | inactive | inactive |  | inactive |  | inactive | 19.7% | inactive | 3.44% [at 2.29 µM] | 2.51 µM (active) | inactive | inactive | 
3 | FC(F)(F)c1ccccc1-c1ccc2ncnc(NC3CC3)c2c1 |  | 10% | 0.316 µM (active) | -18.8% | > 46 µM | > 46 µM | inactive | inactive |  | 25.1 µM (active) | 25.1 µM (active) | inactive |  |  |  | 1.58 µM (active) |  | inactive | 2 µM (active)
